Source: PubChem BioAssay AID1159580 (chemical genetic matrix, 2015)
Among all 5,500 compounds or so, about 2,000 (36%) were called active. Another 18% or so got no clear call; they are omitted. No stated cut-off is given here; in the data, active means normalized growth mostly below about 0.91 (no sharp cut-off); inconclusive means no clear call, values can overlap the other calls; inactive means mostly above about 0.92. Some of the results follow.

Assay: chemical genetic growth profiling, strain panel (AID 1159580);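 further: tested at 20 µM; growth read once vehicle control cultures reached saturation at 30 °C; 1 = growth at the plate median or of vehicle wells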
Details: growth OD

Measured: normalized growth

COc1cc(OC)c2c(=O)c(-c3ccccc3)c(C)oc2c1OC
inactive: S. cerevisiae deletion strains, locus YJR043C, strain POL32, stronger effect = lower value 1.01 | S. cerevisiae deletion strains, locus YJR075W, strain HOC1, stronger effect = lower value 1.02 | S. cerevisiae deletion strains, locus YKL009W, strain mrt4, stronger effect = lower value 1 | S. cerevisiae deletion strains, locus YKL068W, stronger effect = lower value 1 | S. cerevisiae deletion strains, locus YKL085W, strain MDH1 (second series), stronger effect = lower value 0.996 | S. cerevisiae deletion strains, locus YKL085W, strain MDH1, stronger effect = lower value 0.996 | S. cerevisiae deletion strains, locus YKL160W, strain elf1, stronger effect = lower value 1 | S. cerevisiae deletion strains, locus YKL190W, strain CNB1, stronger effect = lower value 1.01 | S. cerevisiae deletion strains, locus YKR001C, strain vps1, stronger effect = lower value 0.993 | S. cerevisiae deletion strains, locus YKR026C, strain gcn3, stronger effect = lower value 0.966 | S. cerevisiae deletion strains, locus YKR091W, strain srl3, stronger effect = lower value 0.962 | S. cerevisiae deletion strains, locus YLL001W, strain dnm1, stronger effect = lower value 1.01 | S. cerevisiae deletion strains, locus YLL026W, stronger effect = lower value 0.984 | S. cerevisiae deletion strains, locus YLL041C, strain sdh2, stronger effect = lower value 1 | S. cerevisiae deletion strains, locus YLR027C, strain aat2, stronger effect = lower value 0.982 | S. cerevisiae deletion strains, locus YLR039C, strain RIC1, stronger effect = lower value 0.984 | S. cerevisiae deletion strains, locus YLR058C, strain SHM2, stronger effect = lower value 1.01 | S. cerevisiae deletion strains, locus YLR102C, strain apc9, stronger effect = lower value 0.999 | S. cerevisiae deletion strains, locus YLR221C, strain rsa3, stronger effect = lower value 0.957 | S. cerevisiae deletion strains, locus YLR258W, strain gsy2, stronger effect = lower value 0.987 | S. cerevisiae deletion strains, locus YLR262C, strain YPT6 (second series), stronger effect = lower value 0.951 | S. cerevisiae deletion strains, locus YLR262C, strain YPT6, stronger effect = lower value 0.989 | S. cerevisiae deletion strains, locus YLR268W, strain sec22, stronger effect = lower value 0.972 | S. cerevisiae deletion strains, locus YLR320W, strain mms22, stronger effect = lower value 0.984 | S. cerevisiae deletion strains, locus YLR330W, strain CHS5, stronger effect = lower value 1.01 | S. cerevisiae deletion strains, locus YLR342W, strain FKS1 (second series), stronger effect = lower value 1.01 | S. cerevisiae deletion strains, locus YLR342W, strain FKS1, stronger effect = lower value 0.956 | S. cerevisiae deletion strains, locus YLR357W, strain rsc2, stronger effect = lower value 0.986 | S. cerevisiae deletion strains, locus YLR370C, strain arc18, stronger effect = lower value 0.977 | S. cerevisiae deletion strains, locus YLR371W, strain rom2, stronger effect = lower value 1 | S. cerevisiae deletion strains, locus YLR384C, strain iki3, stronger effect = lower value 0.98 | S. cerevisiae deletion strains, locus YLR418C, strain cdc73, stronger effect = lower value 1.03 | S. cerevisiae deletion strains, locus YML016C, strain PPZ1, stronger effect = lower value 1.01 | S. cerevisiae deletion strains, locus YML032C, strain rad52, stronger effect = lower value 0.997 | S. cerevisiae deletion strains, locus YML120C, strain ndi1, stronger effect = lower value 0.973 | S. cerevisiae deletion strains, locus YML124C, strain tub3, stronger effect = lower value 0.989 | S. cerevisiae deletion strains, locus YMR058W, strain fet3, stronger effect = lower value 0.988 | S. cerevisiae deletion strains, locus YMR078C, strain ctf18, stronger effect = lower value 0.99 | S. cerevisiae deletion strains, locus YMR125W, strain sto1, stronger effect = lower value 0.981 | S. cerevisiae deletion strains, locus YMR129W, stronger effect = lower value 0.972 | S. cerevisiae deletion strains, locus YMR205C, strain PFK2, stronger effect = lower value 0.95 | S. cerevisiae deletion strains, locus YMR223W, strain ubp8, stronger effect = lower value 0.996 | S. cerevisiae deletion strains, locus YMR231W, strain pep5, stronger effect = lower value 0.992 | S. cerevisiae deletion strains, locus YMR263W, strain SAP30, stronger effect = lower value 1.02 | S. cerevisiae deletion strains, locus YMR307W, strain GAS1, stronger effect = lower value 1.02 | S. cerevisiae deletion strains, locus YNL067W, strain RPL9B, stronger effect = lower value 1.02 | S. cerevisiae deletion strains, locus YNL071W, strain lat1, stronger effect = lower value 0.984 | S. cerevisiae deletion strains, locus YNL128W, strain TEP1, stronger effect = lower value 1.04 | S. cerevisiae deletion strains, locus YNL153C, strain GIM3, stronger effect = lower value 1.01 | S. cerevisiae deletion strains, locus YNL209W, strain ssb2, stronger effect = lower value 0.982 | S. cerevisiae deletion strains, locus YNL233W, strain BNI4, stronger effect = lower value 1 | S. cerevisiae deletion strains, locus YNL248C, strain rpa49, stronger effect = lower value 1.01 | S. cerevisiae deletion strains, locus YNL250W, strain rad50, stronger effect = lower value 0.994 | S. cerevisiae deletion strains, locus YNL271C, strain bni1, stronger effect = lower value 1 | S. cerevisiae deletion strains, locus YNL298W, strain CLA4, stronger effect = lower value 1.01 | S. cerevisiae deletion strains, locus YNL307C, strain MCK1, stronger effect = lower value 0.978 | S. cerevisiae deletion strains, locus YNL322C, strain KRE1 (second series), stronger effect = lower value 0.979 | S. cerevisiae deletion strains, locus YNL322C, strain KRE1, stronger effect = lower value 1.01 | S. cerevisiae deletion strains, locus YNR049C, strain mso1, stronger effect = lower value 0.976 | S. cerevisiae deletion strains, locus YNR052C, strain pop2, stronger effect = lower value 1.01 | S. cerevisiae deletion strains, locus YOL006C, strain TOP1, stronger effect = lower value 1.02 | S. cerevisiae deletion strains, locus YOL012C, strain htz1 0.978 | S. cerevisiae deletion strains, locus YOL147C, strain pex11, stronger effect = lower value 0.992 | S. cerevisiae deletion strains, locus YOR001W, strain rrp6, stronger effect = lower value 1.01 | S. cerevisiae deletion strains, locus YOR061W, strain CKA2, stronger effect = lower value 1.01 | S. cerevisiae deletion strains, locus YOR069W, strain VPS5, stronger effect = lower value 1 | S. cerevisiae deletion strains, locus YOR070C, strain gyp1, stronger effect = lower value 0.987 | S. cerevisiae deletion strains, locus YOR080W, strain dia2, stronger effect = lower value 0.989 | S. cerevisiae deletion strains, locus YOR083W, strain WHI5, stronger effect = lower value 1.01 | S. cerevisiae deletion strains, locus YOR106W, strain vam3, stronger effect = lower value 0.994 | S. cerevisiae deletion strains, locus YOR136W, strain idh2, stronger effect = lower value 0.993 | S. cerevisiae deletion strains, locus YOR144C, strain elg1, stronger effect = lower value 0.999 | S. cerevisiae deletion strains, locus YOR184W, strain ser1, stronger effect = lower value 0.999 | S. cerevisiae deletion strains, locus YOR265W, strain rbl2, stronger effect = lower value 0.987 | S. cerevisiae deletion strains, locus YOR270C, strain vph1, stronger effect = lower value 0.989 | S. cerevisiae deletion strains, locus YOR290C, strain snf2, stronger effect = lower value 0.933 | S. cerevisiae deletion strains, locus YOR316C, strain cot1, stronger effect = lower value 1 | S. cerevisiae deletion strains, locus YPL051W, strain arl3, stronger effect = lower value 1 | S. cerevisiae deletion strains, locus YPL055C, strain LGE1, stronger effect = lower value 1.04 | S. cerevisiae deletion strains, locus YPL078C, strain atp4, stronger effect = lower value 0.995 | S. cerevisiae deletion strains, locus YPL106C, strain sse1, stronger effect = lower value 0.942 | S. cerevisiae deletion strains, locus YPL240C, strain hsp82, stronger effect = lower value 0.983 | S. cerevisiae deletion strains, locus YPL241C, strain CIN2, stronger effect = lower value 1.01 | S. cerevisiae deletion strains, locus YPR119W, strain clb2, stronger effect = lower value 0.99 | S. cerevisiae deletion strains, locus YPR141C, strain kar3, stronger effect = lower value 1 | S. cerevisiae deletion strains, locus YPR163C, strain tif3, stronger effect = lower value 0.992 | S. cerevisiae deletion strains, locus YPR167C, strain met16, stronger effect = lower value 1 | S. cerevisiae deletion strains, strain wtn01, stronger effect = lower value 0.997 | S. cerevisiae strains, strain wild type, stronger effect = lower value 1.02
